Our source for the composite z-score and z-score values is PubChem BioAssay.

Calls of active or inactive are those of the source. Unless noted, how the calls were made is not given here.

Assay [1] in a line: compounds binding Alexa647 anti-His antibody – biochemical, small-molecule microarray, 635 nm fluorescence, artefact control for SMM control protein annotation, primary screen (AID 1128).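 Further: score merges feature fluorescence with signal-to-noise for each printed compound spot.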 As to conditions: higher = more signal.
The subject of assay [2] is Human papillomavirus type 1a E7 protein (residues 1-88). As to the kind of experiment: HPV1a E7 small-molecule binders, primary screen, biochemical, small-molecule microarray, residues 1-88, 635 nm (AID 1129). As to conditions: small-molecule microarray binding, fluorescence 635 nm; higher = more signal.
Assay [3] deals with Focal adhesion kinase 1 (Homo sapiens) (UniProt Q05397). As to the kind of experiment: PTK2 protein binding on printed compound slides – biochemical, small-molecule microarray, 635/667 nm fluorescence, BSA, DTT, primary screen (AID 1130).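 Further: composite of spot emission at 667 nm and signal to noise over triplicate slides.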 As to conditions: 635 nm fluorescence, higher = more signal.
Assay [4] has as its system Fibrinogen (Alexa647-labelled). Description: Alexa647-fibrinogen binding to printed small molecules – biochemical, small-molecule microarray, 635/667 nm fluorescence, artefact control for SMM control-protein annotation, profiling panel (AID 1131).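 Further: z-score merges 667 nm fluorescence with per-spot signal-to-noise over triplicate slides.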 As to conditions: fibrinogen-A647 binding fluorescence, higher = more signal.
Assay [5] has as its target Follistatin (Homo sapiens) (UniProt P19883). Description: FST protein binding to printed compounds – biochemical, small-molecule microarray, 635/667 nm fluorescence, primary screen (AID 1132). The settings on record: 635 nm fluorescence, higher = more signal.
The target of assay [6] is Fibroblast growth factor 2 (Homo sapiens) (UniProt P09038). Description: basic fibroblast growth factor binding to printed compounds – biochemical, small-molecule microarray, 635/667 nm fluorescence, primary screen (AID 1133). The settings on record: FGF2, fluorescence 635/667, higher = more signal.
A short description of assay [7]: JC-1 mitochondrial potential readout, lung cancer cells – cell-based, A549, JC-1 fluorescence, basal, 24 h, 100 nL, profiling panel (AID 1138).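 Further: A549 lung adenocarcinoma cells under basal conditions with no added stimulus; test concentration not given here.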 As to conditions: higher = more signal.
Another assay deals with Lefty1. As to the kind of experiment: Lefty1 protein binding to printed compounds – biochemical, small-molecule microarray, 635/667 nm fluorescence, primary screen (AID 1139). As to conditions: fluorescence 635/667, higher = more signal.
Assay [8] deals with wheat germ agglutinin (Triticum aestivum), Alexa647-labelled. As to the kind of experiment: Alexa647-WGA lectin binding to printed small molecules – biochemical, small-molecule microarray, 635/667 nm fluorescence, artefact control for SMM control-protein annotation, profiling panel (AID 1140).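 Further: score merges 667 nm feature emission with signal to noise over triplicate slides.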 The settings on record: WGA-A647 binding, 635 nm fluorescence, higher = more signal.
Assay [9] concerns the target Luciferin 4-monooxygenase (Photinus pyralis) (UniProt P08659). As to the kind of experiment: inhibition of purified Photinus pyralis luciferase – biochemical, luminescence, purified enzyme, 2006 set, primary screen (AID 1141).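 Further: cell-free assay with purified firefly luciferase at 100 ng per well in PBS; test concentration not given here.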 The settings on record: purified firefly luciferase, SteadyGlo luminescence, 30 min; higher = more signal, called active from +8 up or from −8 down.

Assay [10] deals with Wnt5a (protein binding on small-molecule microarray). Description: small molecules binding Wnt5a protein – biophysical, small-molecule microarray, 635/667 nm fluorescence, primary screen (AID 1142).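 Further: fluorescence read at 667 nm with signal to noise per printed feature.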 The settings on record: 635 nm fluorescence, higher = more signal.
A short description of assay [11]: ATP-based viability of Huh7 replicon cells – cell-based, CellTiter-Glo luminescence, basal, 48 h, cytotoxicity control for HCV replication inhibitor project, primary screen (AID 1143).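 Further: Huh7 hepatoma cells carrying a hepatitis C replication reporter with no stimulus; test concentration not given here.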 As to conditions: higher = more signal, called active from +8 up or from −8 down. A general note: Replicon systems follow genome replication, usually without infectious particles.
Assay [12] can be described thus: Pseudomonas biofilm growth suppression – PAO1 strain, BacTiter-Glo luminescence, LB-PBS, primary screen (AID 1144). The settings on record: P. aeruginosa PAO1 biofilm, 12 h, higher = more signal.
Assay [13] is described as follows: basal CRE-LacZ reporter activity in PC12 – cell-based, unstimulated, primary screen (AID 1145). The settings on record: no forskolin, luminescence, 4.5 h, higher = more signal, called active from +8 up or from −8 down.
Assay [14] in a line: forskolin-driven CRE-LacZ activity in PC12 – cell-based, CRE-LacZ reporter, forskolin-stimulated, primary screen (AID 1146).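 Further: PC12 cells with 6xCRE LacZ reporter stimulated by forskolin 10 µM; beta-galactosidase reporter signal reflecting CREB driven transcription.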 The settings on record: luminescence, 4.5 h, higher = more signal, called active from +8 up or from −8 down.
Assay [15] addresses Streptavidin (Streptomyces avidinii) (UniProt P22629). Description: compounds binding control protein streptavidin – biophysical, small-molecule microarray, 635/667 nm fluorescence, artefact control for SMM compound annotation, primary screen (AID 1147).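 Further: signal reflects streptavidin binding to arrayed compounds as a control protein.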 As to conditions: higher = more signal.
Assay [16] is described as follows: probe aInhba binding on compound microarray – biochemical, small-molecule microarray, 635/667 nm fluorescence, primary screen (AID 1148).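 Further: score merges 667nm spot fluorescence with signal-to-noise for antibody binding to printed compounds.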 The settings on record: higher = more signal.
Assay [17] has as its target Torsin-1A (Homo sapiens) (UniProt O14656). Description: TOR1A wild-type binding on microarray – cell lysate, small-molecule microarray, lysate, 635/667 nm, primary screen (AID 1149). The settings on record: COS7 hTOR1A-WT lysate, 635 nm fluorescence, higher = more signal.
For assay [18] the target is unchanged. Description: torsin A mutant lysate binding on microarrays – cell lysate, small-molecule microarray, COS7 lysate, 635/667 nm fluorescence, primary screen (AID 1150).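 Further: score pools 667 nm emission and signal to noise measuring lysate protein binding.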 The settings on record: COS7 hTOR1A mutant lysate, 635 nm fluorescence, higher = more signal.
In assay [19] the test system is Sonic hedgehog protein (Shh). As to the kind of experiment: Sonic hedgehog microarray binding compounds – biochemical, small-molecule microarray, 635/667 nm fluorescence, primary screen (AID 1151).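 Further: Shh protein binding to compounds spotted on small-molecule microarray slides; score combines spot fluorescence intensity with signal-to-noise across triplicate slides.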 As to conditions: 635 nm fluorescence, higher = more signal.

Torsin-1A (Homo sapiens), sequence (O14656 whole entry, looked up): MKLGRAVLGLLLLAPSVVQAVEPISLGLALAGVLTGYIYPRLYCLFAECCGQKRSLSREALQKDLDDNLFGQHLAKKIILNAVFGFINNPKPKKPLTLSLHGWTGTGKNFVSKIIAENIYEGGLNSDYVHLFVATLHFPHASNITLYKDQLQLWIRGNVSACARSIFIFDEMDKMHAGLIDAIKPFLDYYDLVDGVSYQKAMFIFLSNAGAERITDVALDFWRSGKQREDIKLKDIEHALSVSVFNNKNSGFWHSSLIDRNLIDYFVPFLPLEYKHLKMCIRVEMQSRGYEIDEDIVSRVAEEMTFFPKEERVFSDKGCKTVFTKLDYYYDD
Fibroblast growth factor 2 (Homo sapiens), sequence (P09038 whole entry, looked up): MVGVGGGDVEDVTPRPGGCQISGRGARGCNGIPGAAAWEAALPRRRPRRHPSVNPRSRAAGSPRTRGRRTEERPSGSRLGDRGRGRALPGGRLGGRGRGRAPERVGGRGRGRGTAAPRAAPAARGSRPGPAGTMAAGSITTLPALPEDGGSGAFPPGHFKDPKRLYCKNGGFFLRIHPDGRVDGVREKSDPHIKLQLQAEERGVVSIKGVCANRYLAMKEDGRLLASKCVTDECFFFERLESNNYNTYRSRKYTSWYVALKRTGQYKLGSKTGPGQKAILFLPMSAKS
Luciferin 4-monooxygenase (Photinus pyralis), sequence (P08659 whole entry, looked up): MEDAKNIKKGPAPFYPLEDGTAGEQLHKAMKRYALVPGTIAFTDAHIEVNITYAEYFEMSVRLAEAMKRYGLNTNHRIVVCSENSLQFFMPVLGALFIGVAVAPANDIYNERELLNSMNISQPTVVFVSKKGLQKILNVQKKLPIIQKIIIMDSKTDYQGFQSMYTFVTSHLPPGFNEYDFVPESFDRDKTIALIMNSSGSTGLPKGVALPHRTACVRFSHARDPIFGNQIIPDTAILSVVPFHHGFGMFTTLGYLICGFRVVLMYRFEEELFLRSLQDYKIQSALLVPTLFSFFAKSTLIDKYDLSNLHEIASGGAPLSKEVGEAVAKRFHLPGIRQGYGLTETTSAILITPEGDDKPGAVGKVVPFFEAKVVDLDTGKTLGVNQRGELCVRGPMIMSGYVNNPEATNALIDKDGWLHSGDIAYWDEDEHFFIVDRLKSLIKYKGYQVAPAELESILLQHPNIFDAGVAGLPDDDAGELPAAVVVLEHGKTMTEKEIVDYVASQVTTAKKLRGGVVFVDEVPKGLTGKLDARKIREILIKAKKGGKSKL
Focal adhesion kinase 1 (Homo sapiens), sequence (Q05397 whole entry, looked up): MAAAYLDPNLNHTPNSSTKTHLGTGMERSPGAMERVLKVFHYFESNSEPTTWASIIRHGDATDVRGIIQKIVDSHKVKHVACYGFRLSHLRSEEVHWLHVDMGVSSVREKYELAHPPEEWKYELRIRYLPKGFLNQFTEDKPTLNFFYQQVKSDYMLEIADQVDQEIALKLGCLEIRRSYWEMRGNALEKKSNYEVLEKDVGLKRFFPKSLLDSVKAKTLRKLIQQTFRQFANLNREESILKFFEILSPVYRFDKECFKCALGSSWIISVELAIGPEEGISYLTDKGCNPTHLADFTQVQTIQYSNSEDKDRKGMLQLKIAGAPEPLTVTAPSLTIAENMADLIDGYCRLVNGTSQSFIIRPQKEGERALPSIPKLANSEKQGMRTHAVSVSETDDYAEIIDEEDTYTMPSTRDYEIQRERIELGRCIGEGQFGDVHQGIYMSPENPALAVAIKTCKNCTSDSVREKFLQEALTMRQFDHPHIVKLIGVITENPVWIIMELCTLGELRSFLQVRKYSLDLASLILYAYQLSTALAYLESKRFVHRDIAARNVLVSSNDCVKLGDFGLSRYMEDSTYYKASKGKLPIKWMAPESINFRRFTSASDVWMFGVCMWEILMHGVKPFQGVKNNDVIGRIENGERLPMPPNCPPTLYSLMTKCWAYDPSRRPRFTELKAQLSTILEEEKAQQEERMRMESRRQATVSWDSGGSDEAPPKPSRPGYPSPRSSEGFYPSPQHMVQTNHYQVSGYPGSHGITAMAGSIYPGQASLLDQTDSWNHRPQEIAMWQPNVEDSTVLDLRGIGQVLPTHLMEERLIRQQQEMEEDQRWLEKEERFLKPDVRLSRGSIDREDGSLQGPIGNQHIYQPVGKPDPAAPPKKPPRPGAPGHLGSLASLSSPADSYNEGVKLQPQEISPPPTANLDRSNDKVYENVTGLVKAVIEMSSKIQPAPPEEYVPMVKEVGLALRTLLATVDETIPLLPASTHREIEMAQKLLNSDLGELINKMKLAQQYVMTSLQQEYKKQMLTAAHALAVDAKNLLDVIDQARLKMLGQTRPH
Follistatin (Homo sapiens), sequence (P19883 whole entry, looked up): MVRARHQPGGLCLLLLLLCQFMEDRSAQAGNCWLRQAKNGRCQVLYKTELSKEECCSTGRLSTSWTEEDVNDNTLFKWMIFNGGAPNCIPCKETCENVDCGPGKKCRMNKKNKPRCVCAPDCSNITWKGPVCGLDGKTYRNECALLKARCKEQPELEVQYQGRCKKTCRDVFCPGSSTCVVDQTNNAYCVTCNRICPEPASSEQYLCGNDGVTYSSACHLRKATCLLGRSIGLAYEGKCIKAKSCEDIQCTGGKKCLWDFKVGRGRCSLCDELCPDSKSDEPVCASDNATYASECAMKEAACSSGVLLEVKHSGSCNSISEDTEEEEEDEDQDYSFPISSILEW
Streptavidin (Streptomyces avidinii), sequence (P22629 whole entry, looked up): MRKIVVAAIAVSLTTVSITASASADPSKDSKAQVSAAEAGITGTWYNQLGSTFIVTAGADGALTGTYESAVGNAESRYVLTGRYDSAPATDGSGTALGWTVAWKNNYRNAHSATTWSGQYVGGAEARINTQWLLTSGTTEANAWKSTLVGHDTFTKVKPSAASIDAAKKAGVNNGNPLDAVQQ

With `C=CC[C@]1(C(=O)NCCN2CCOCC2)N=C(c2ccc(OCCCO)cc2)O[C@H]1c1ccccc1`, the composite z-score in assay [1] was 0.566; in [2], 0.845; in assay [3] it was 0.0827; in assay [4], -0.212; in assay [5] it was 1.44; in assay [6], 1.8. For the same molecule, the composite z-score in the assay with Lefty1 worked out at 0.918; in assay [8] it was 0.496; in assay [10], 0.891; in assay [15], 0.416; in assay [16] it was 0.119; in the assay with Torsin-1A (Homo sapiens) [17] it was 2.03. The results for the composite z-score (in the assay with Torsin-1A (Homo sapiens) [18]; in assay [19]) were 1.44 and 0.638, respectively. The z-score in assay [7] is 0.654; in assay [9] it was 0.601 (inactive); in assay [11], -0.541 (inactive); in [12] it was 0.154 (inactive); in [13], 2.55 (inactive); in assay [14], -0.0077 (inactive).

As to `COC(=O)C1=CC(c2ccc(CO)cc2)=CC(C2CC2)N(Cc2cc3c(cc2Br)OCO3)C=C1C(=O)OC` (stereo not given), the composite z-score was determined as 2.85 in assay [1]; 1.19 in assay [2]; 0.833 in assay [3]; 0.879 in assay [4]; 0.62 in assay [5]; 0.907 in [6]. Also, the composite z-score in the assay on Lefty1 turned out to be 0.413; in assay [8], 1.06; in assay [10] it was 0.92; in [15] it was 1.52; in [16] it was 0.225; with Torsin-1A (Homo sapiens) [17], 0.312. The composite z-score with Torsin-1A (Homo sapiens) [18] was 0.832; in [19], 1.21. In addition, the z-score in assay [7] is 0.835; in assay [9], -0.817 (inactive); in assay [11], -3.35 (inactive); in assay [12] it was 0.754 (inactive); in [13], -0.904 (inactive); in assay [14], -0.5 (inactive).

Turning to `COC(=O)C(CC#Cc1ccc2c(c1)[C@]1(C(=O)N2)[C@H](C(=O)NC[C@H](O)c2ccccc2)[C@H]2C(=O)O[C@H](c3ccccc3)[C@H](c3ccccc3)N2[C@@H]1c1ccc(O)cc1)C(=O)OC`, the composite z-score in assay [1] was -0.716; in assay [2] it was -0.0341; in [3], 0.105; in assay [4], -0.906; in [5] it was 0.276; in assay [6], 0.0859. Further, the composite z-score with Lefty1 was 0.192; in [8], 0.0123; in assay [10], -0.174; in assay [15], -0.765; in [16], -0.0736; with Torsin-1A (Homo sapiens) [17], -0.93. Also, the composite z-score with Torsin-1A (Homo sapiens) [18] was -0.62; in assay [19], 0.21. Besides, the z-score in [7] is -1.62; in assay [9] it was -0.168 (inactive); in [11], -0.187 (inactive); in assay [12], 1.07 (inactive); in assay [13], 0.488 (inactive); in assay [14] it was -0.517 (inactive).

For `C=C(COC)C(=O)CC[C@@H](OC(=O)c1ccccc1-c1ccccc1C(=O)O)c1ccccc1OCCO`, the composite z-score in [1] was 0.116; in assay [2] it was 1.15; in assay [3], -0.267; in assay [4], 0.599; in [5] it was 1.29; in assay [6] it was 1.64. The composite z-score was 0.922 with Lefty1; -0.272 in assay [8]; 0.502 in assay [10]; -0.695 in [15]; -0.0762 in [16]; 1.49 in the assay with Torsin-1A (Homo sapiens) [17]. Also, the composite z-score with Torsin-1A (Homo sapiens) [18] is 0.0126; in assay [19], 1.45. Further, the z-score in [7] is -0.0562; in assay [9] it was -6.94 (inactive); in assay [11], -0.714 (inactive); in assay [12], -0.693 (inactive); in assay [13], 2.73 (inactive); in assay [14] it was 15.8 (active).

Take `C=CC[C@]1(C(=O)NCC(O)CO)N=C(c2ccc(OCCCO)cc2)O[C@H]1c1ccccc1CN=[N+]=[N-]` (stereo not given in full): the composite z-score is 2.81 in assay [1]; 1.22 in [2]; -0.209 in assay [3]; -0.204 in assay [4]; 0.875 in [5]; 0.785 in assay [6]. Also, the composite z-score in the assay on Lefty1 is -0.0497; in assay [8], 0.502; in assay [10], 0.176; in assay [15], 0.184; in [16], 0.249; in the assay with Torsin-1A (Homo sapiens) [17], 0.598. Further, the values for the composite z-score (with Torsin-1A (Homo sapiens) [18]; in assay [19]) were 2.58 and -0.803, respectively. The z-score in [7] was 0.895; in [9], -0.154 (inactive); in assay [11], -0.627 (inactive); in assay [12] it was 0.381 (inactive); in assay [13], 0.652 (inactive); in [14], -0.163 (inactive).

As for `COC(=O)C(CC#Cc1ccc2c(c1)[C@]1(C(=O)N2)[C@H](c2ccc(OCCO)cc2)N2[C@H](c3ccccc3)[C@H](c3ccccc3)OC(=O)[C@H]2[C@@H]1C(N)=O)C(=O)OC`, the composite z-score in assay [1] was 2.32; in [2], 1.21; in assay [3], 0.307; in assay [4] it was 0.858; in assay [5] it was 0.0592; in assay [6], -0.379. Besides, the composite z-score was -0.269 in the assay on Lefty1; 0.397 in assay [8]; -0.0885 in [10]; 1.42 in assay [15]; -0.0719 in [16]; 0.598 in the assay with Torsin-1A (Homo sapiens) [17]. Moreover, the results for the composite z-score (in the assay with Torsin-1A (Homo sapiens) [18]; in [19]) were -0.127 and -0.315, respectively. Also, the z-score was -0.616 in [7]; -1.38 (inactive) in assay [9]; -2.24 (inactive) in [11]; -0.287 (inactive) in [12]; -0.0246 (inactive) in assay [13]; 0.0658 (inactive) in assay [14].
